Screening data: PubChem BioAssay, several laboratories
CYP2C9 inh: inhibitors of human CYP2C9; CYP2C9 Supersomes, luciferin-H conversion, luminescence; inhibition, % at 5 µM; hit rate 20% among 96,000; AID 777;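 active = blocking of liver enzyme CYP2C9 beyond about 50% at 5 µM, limit read from the data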
CYP2C19 inh: inhibitors of human CYP2C19. P33261. CYP2C19 Supersomes, luciferin-H EGE luminescence, 30 min. inhibition, % at 5 µM. hit rate 21% among 96,000;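 active = CYP2C19 inhibition above a set limit at 5 µM in the primary screen, cut at about 50% in these data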
Cav32 inh: blocks human Cav3.2 T-type calcium channel; Cav3.2-expressing cells, Fluo-4 calcium fluorescence FDSS; stronger effect = lower value; B-score at 10 µM; hit rate 4% among 100,000; AID 449739;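 active = single-dose well whose peak fluorescence ratio is a statistical outlier from its plate by either plate-standardised score or position-corrected B-score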
CYP2C9 activ: CYP2C9 (human) activation | activation factor at 5 µM | AID 1024 | P11712 | hit rate 1.4% among 96,000 | recombinant CYP2C9, luciferin-H conversion, luminescence; stronger effect = higher value; factor 1 = untreated enzyme, 0 = blocked;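 active = activation factor of 2 or more for CYP2C9 at a 5 µM dose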
CYP2C19 activ: cytochrome P450 2C19 (human) activation | recombinant CYP2C19, luciferin-H EGE luminescence; stronger effect = higher value; 0 = fully inhibited enzyme, 1 = untreated enzyme | activation factor at 5 µM | 96,000 tested, under 10 active;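 active = activation factor of at least 2 at 5 µM in the primary screen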
Each line names hits and unclear results; the compound was inactive in the other large screens. An excerpt weighted towards active compounds, which were near 27% of everything screened.

Cc1cccc(NS(=O)(=O)c2cccc3cccnc23)n1	CYP2C9 activ 2.5
C=CCOC(=O)C1=C(C)NC(=S)NC1/C=C/c1ccccc1 (stereo not drawn)	CYP2C9 inh 65, CYP2C19 inh 60
COC(=O)c1ccc(CNC(=O)CSc2nnc(COc3ccccc3)n2C)o1	none
CCOC(=O)c1nc2cc3n(c(C)c-2c1C)C(C)C(CC)=C3C (stereo not drawn)	none (no result: CYP2C9 inh, CYP2C19 inh, CYP2C9 activ, CYP2C19 activ)
CCN(CC)S(=O)(=O)c1cc(C(=O)Nc2ccncc2)ccc1Cl	CYP2C9 inh 100, CYP2C19 inh 100
COCCN1C(=O)c2ccccc2C(C(=O)N2CCN(c3ccccc3)CC2)C1c1ccc(F)cc1 (stereo not drawn)	CYP2C9 inh 71
N#Cc1nc(-c2cccs2)oc1NCc1ccc(Cl)cc1	none (no result: Cav32 inh)
COc1cc(NC2c3ccccc3C(=O)N2c2ccc(C)cn2)cc(OC)c1OC (stereo not drawn)	none
COc1cc(=O)n(C)c2c(O)cccc12	none (no result: CYP2C9 inh, CYP2C19 inh, CYP2C9 activ, CYP2C19 activ)
COc1ccc(CNC(=O)Cn2cnc3c(=O)n(C)c(=O)n(C)c32)cc1	none
CCN(CC#CCC(O)(c1ccccc1)C1CCCC1)C(C)C (stereo not drawn)	none
CN(C#N)c1nc(N2CCOCC2)nc(N2CCOCC2)n1	none (no result: CYP2C9 inh, CYP2C19 inh, CYP2C9 activ, CYP2C19 activ)
Cc1cc(Cl)ccc1Oc1nc(-c2ccc(F)cc2)ccc1C#N	none
Clc1ccc(CN(Cc2ccccc2)C(c2cccs2)c2nnnn2C2CCCC2)cc1 (stereo not drawn)	none
COC(=O)c1cc2sc(Cl)cc2n1CC(=O)NCCC(C)C	none
COC(=O)c1ccccc1NC(=O)CSc1nnc(-c2ccc(C)cc2)o1	none (no result: CYP2C9 inh, CYP2C19 inh, CYP2C9 activ, CYP2C19 activ)
COC(=O)C1=C(N)Oc2cc(C)[nH]c(=O)c2C1c1ccncc1 (stereo not drawn)	CYP2C9 inh 51
CC1CC(C)CN(C(=O)CSCC(=O)Nc2nc(-c3cccs3)cs2)C1 (stereo not drawn)	CYP2C9 inh 84 (no result: Cav32 inh)
Cn1c(=O)[nH]c(=O)c2c1nc(Br)n2CC(O)c1ccccc1 (stereo not drawn)	none
Cc1cc(Cl)ccc1OC(C)c1nnc(N)s1 (stereo not drawn)	CYP2C19 inh 61
Cc1nn(Cc2c(Cl)cccc2Cl)c(C)c1NC(=O)/C=C/c1cnn(C)c1C	none
CCCc1cc(C(=O)Cc2ccc(F)cc2)c(O)cc1O	CYP2C9 inh 100.0, CYP2C19 inh 98.4
Cc1cc(N2CCN(c3ccccc3Cl)CC2)n2cc(-c3ccccc3)nc2n1	CYP2C9 inh 58, Cav32 inh -4.3
CCCCc1nc(SCC(=O)Nc2cc(C)on2)n[nH]1	CYP2C9 inh 61, CYP2C19 inh 53
Cc1ccc(S(=O)(=O)NCC(c2ccccc2)N2CCN(CCC#N)CC2)cc1 (stereo not drawn)	CYP2C19 inh 76
CN(C)S(=O)(=O)Nc1ccc(Br)cc1F	none
COc1ccc(OC)c(N(CC(=O)N2CCc3ccccc3C2)S(C)(=O)=O)c1	none
Cn1cc(Cl)c(C(=O)OCC(=O)Nc2nc(-c3ccc(Br)cc3)cs2)n1	Cav32 inh -5.85 (no result: CYP2C9 inh, CYP2C19 inh, CYP2C9 activ, CYP2C19 activ)
COC(=O)C1=C(C(=O)OC)[C@@H]2N(C)c3ccc(OC)cc3[C@@]23C[C@@H](C(=O)OC)N(C(=O)c2cc(C)oc2C)C3=N1	none (no result: CYP2C9 inh, CYP2C19 inh, CYP2C9 activ, CYP2C19 activ)
COC(=O)c1[nH]c2ccc(Cl)cc2c1NC(=O)Oc1ccccc1	none
Cc1ccc(Cn2cccc(NC(=O)c3ccco3)c2=O)cc1	CYP2C9 inh 60, CYP2C19 inh 72
CCNC(=O)COC(=O)c1cc(-c2ccc(OC)cc2)nc2ccccc12	CYP2C9 inh 61
CCOC(=O)c1c(C)[nH]c(C)c1C(=O)COC(=O)CCOc1ccccc1OC	CYP2C9 inh 83, CYP2C19 inh 77
CC(=O)C1=C(Nc2ccc(C)cc2)CC(C)(O)C(C(C)=O)C1c1ccco1 (stereo not drawn)	none
CCOc1ccc(NS(=O)(=O)c2ccc3[nH]c(=O)oc3c2)cc1	CYP2C9 inh 87, CYP2C19 inh 88 (no result: Cav32 inh)
COC(=O)CCS(=O)(=O)c1ccc(Cl)c(Cl)c1	none
O=S(=O)(N/N=C/c1ccc2c(c1)OCCO2)c1ccccc1	none
Cc1cc(N2CCN(c3ccccc3)CC2)nc(-n2nc(C)cc2C)n1	CYP2C9 inh 89.6, CYP2C19 inh 60.5
COc1cccc(C(=O)OCCN2CCCCC2)c1	Cav32 inh -9.4 (no result: CYP2C9 inh, CYP2C19 inh, CYP2C9 activ, CYP2C19 activ)
c1ccc2[nH]c(CSc3nc4ccccc4o3)nc2c1	CYP2C9 inh 70, CYP2C19 inh 100
COC(=O)c1ccccc1NC(=O)c1noc2c1CCCC2	none
CCOc1ccc(-c2nc(C)c(C(C)=O)n2O)cc1	none
COc1ccccc1N1CCN(c2nc3ccccn3c(=O)c2C=O)CC1	CYP2C19 inh 71
COCCNCCOCCOc1ccc(Cl)c(C)c1	none
O=C(NCc1cccs1)c1ccccc1C(=O)NCc1cccs1	none
O=C(NCCCn1ccnc1)Nc1ccc(Cl)cc1	CYP2C9 inh 98.4, CYP2C19 inh 97.1
Cc1ccc(C(=O)NCCc2csc(C)n2)cc1	CYP2C9 inh 53
CNC(=O)C(Sc1ccccc1)c1ccccc1 (stereo not drawn)	CYP2C19 inh 91
COc1ccc(C(=O)NCC(=O)OCC(=O)c2ccc3c(c2)OCCO3)cc1	none
CN1C(=O)CC(C(=O)O)SC1=Nc1cccc(C(F)(F)F)c1 (stereo not drawn)	none (no result: CYP2C9 inh, CYP2C19 inh, CYP2C9 activ, CYP2C19 activ)
Cn1c2ccccc2c2ncn(CCCN3CCOCC3)c(=O)c21	none
O=C(CCC1CCCCC1)NCCN1C2=NC[C@@H](Cc3ccccc3)N2C[C@H]1Cc1ccc(O)cc1	none (no result: CYP2C9 inh, CYP2C19 inh, CYP2C9 activ, CYP2C19 activ)
O=C1OCCC1Sc1nnc(-c2ccc(Br)cc2)o1 (stereo not drawn)	CYP2C19 inh 62
COc1cc(C(=O)Nc2ccc(S(=O)(=O)N3CCc4ccccc43)cc2)cc(OC)c1OC	CYP2C9 inh 91, Cav32 inh -5.3
O=C(OCCN=C1NS(=O)(=O)c2ccccc21)c1ccncc1	CYP2C9 inh 78
CCCCN1c2cc(C)c(O)cc2C(C(=O)OCC)C1C (stereo not drawn)	CYP2C19 inh 59
O=C(C(c1ccccc1)c1ccccc1)N1CCCc2ccccc21	none (no result: CYP2C9 inh, CYP2C19 inh, CYP2C9 activ, CYP2C19 activ)
CCOC(=O)c1cccnc1SC(CC)C(=O)NCc1ccco1 (stereo not drawn)	CYP2C9 inh 70, CYP2C19 inh 68
Cc1cc(C(=O)Nc2sc3c(c2C#N)CCCC3)no1	none (no result: CYP2C9 inh, CYP2C19 inh, CYP2C9 activ, CYP2C19 activ)
Cc1cccc(S(=O)(=O)N(CC(=O)Nc2ccccc2C)Cc2ccco2)c1	CYP2C9 inh 53
CC(C)NC(=O)COc1ccc(Cl)cc1Cl	none
COC(=O)C1=C(C)N(c2ccc(F)cc2)C(=O)C1	CYP2C19 inh 60
Fc1ccc2c(Cl)c(-c3nnc(-c4cccs4)o3)sc2c1	none
Cc1cccc(NC(=O)c2cc3n(n2)C(C(F)(F)F)CC(c2ccc4c(c2)OCO4)N3)c1 (stereo not drawn)	CYP2C9 inh 87, Cav32 inh -7.3
